# According to PubChem BioAssay (EPA / NIEHS):
# Results filed as inconclusive are left out. Active and inactive are the calls of the source. How the source made its calls, unless noted: active means hit-call score of the fitted dose curve at least 0.9, where 1 is the maximum; inconclusive means response in the unintended direction; inactive means score below 0.9.
# How the values were obtained:
# NCBI gene 24521 = assay: NVS_IC_rKATPCh: NovaScreen (NVS) Ion Channel Assay for rat Potassium Channel, ATP-Sensitive (KATPCh) (AID 2283319)
# Method in brief: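 Rat cortical membranes; radioligand binding at ATP-sensitive K channel site, filter-based scintillation counting 2 h after dosing. Single-point duplicate screen at 25 uM, hits rerun in concentration-response up to 50 uM; loss of signal versus DMSO.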
# [1] = NVS_IC_rCaDHPRCh_L: NovaScreen (NVS) Ion Channel Assay for rat Calcium Channel, Type L, Dihydropyridine Site (CaDHPRCh_L) (AID 2283320)
# Method in brief: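 Radioligand binding to dihydropyridine site on rat cortical membranes, filter-based scintillation counting, 1 h after dosing. Screened in duplicate at 25 uM; actives rerun in concentration-response up to 50 uM. Loss of signal versus DMSO baseline.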
# [2] = target: Voltage-gated inwardly rectifying potassium channel KCNH2 (Homo sapiens) (UniProt Q12809); assay: NVS_IC_hKhERGCh: NovaScreen (NVS) Ion Channel Assay for human Potassium Channel ERG (KhERGCh) (AID 2283333)
# Method in brief: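 Cell-free radioligand competition binding on hERG protein extracted from CHO cells, read by filter-based scintillation counting 0.75 h after dosing. Primary screen at 25 uM in duplicate, actives followed in concentration series. Signal loss fitted versus DMSO.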
# [3] = NVS_IC_rCaBTZCHL: NovaScreen (NVS) Ion Channel Assay for Calcium Channel, Type L, Benzothiazepine Site (CaBTZCHL) (AID 2283337)
# Method in brief: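 Radioligand displacement at the benzothiazepine site using rat cortical membranes; bound label measured by filtration and scintillation counting 1.5 h after dosing. Single-point 25 uM in duplicate, then concentration series; DMSO baseline.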
# [4] = target: human Serotonin, 5-Hydroxytryptamine Receptor 3 (5HT3), HTR3A (gene 3359) (UniProt P46098); assay: NVS_LGIC_h5HT3: NovaScreen (NVS) Ligand-Gated Ion Channel Assay for human Serotonin, 5-Hydroxytryptamine Receptor 3 (5HT3) (AID 2283325)
# Chain of human Serotonin, 5-Hydroxytryptamine Receptor 3 (5HT3), HTR3A (gene 3359) (P46098 whole entry, looked up): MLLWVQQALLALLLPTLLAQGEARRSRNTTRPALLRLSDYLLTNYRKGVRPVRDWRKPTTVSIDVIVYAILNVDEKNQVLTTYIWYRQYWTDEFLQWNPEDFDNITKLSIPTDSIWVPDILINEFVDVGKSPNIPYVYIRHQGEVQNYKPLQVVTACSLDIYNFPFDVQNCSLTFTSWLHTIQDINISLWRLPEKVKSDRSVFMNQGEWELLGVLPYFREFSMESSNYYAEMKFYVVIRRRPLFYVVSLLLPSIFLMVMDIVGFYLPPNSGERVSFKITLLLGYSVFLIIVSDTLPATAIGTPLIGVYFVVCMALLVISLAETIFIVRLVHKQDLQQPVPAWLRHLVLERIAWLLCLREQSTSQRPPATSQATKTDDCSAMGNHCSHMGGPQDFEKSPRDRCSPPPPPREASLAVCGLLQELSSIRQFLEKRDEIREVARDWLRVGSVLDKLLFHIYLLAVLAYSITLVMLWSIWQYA
# Method in brief: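 Radioligand displacement binding to human 5-HT3 from HEK293 membranes, read by filter-based scintillation counting after 1 h. Screen at 25 uM in duplicate; chemicals passing threshold were retested in concentration-response up to 50 uM.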
# [5] = target: human Peripheral-type Benzodiazepine Receptor (PBR), TSPO (gene 706) (UniProt P30536); assay: NVS_MP_hPBR: NovaScreen (NVS) Membrane Protein Assay for human Peripheral-type Benzodiazepine Receptor (PBR) (AID 2283331);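 further: hits reduce radioligand binding relative to DMSO baseline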
# Chain of human Peripheral-type Benzodiazepine Receptor (PBR), TSPO (gene 706) (P30536 whole entry, looked up): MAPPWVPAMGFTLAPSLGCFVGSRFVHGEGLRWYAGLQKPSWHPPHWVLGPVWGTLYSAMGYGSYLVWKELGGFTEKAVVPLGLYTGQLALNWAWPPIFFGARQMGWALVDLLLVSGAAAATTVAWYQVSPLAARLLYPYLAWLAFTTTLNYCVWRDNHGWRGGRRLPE
# Method in brief: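 Radioligand displacement on human colonic cell membranes, 1 h incubation; bound radioactivity by filtration and scintillation counting. Primary screen in duplicate at 25 uM single concentration, actives followed up in concentration series; loss of binding versus DMSO.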
# [6] = target: rat Peripheral-type Benzodiazepine Receptor (PBR), Tspo (gene 24230) (UniProt P16257); assay: NVS_MP_rPBR: NovaScreen (NVS) Membrane Protein Assay for rat Peripheral-type Benzodiazepine Receptor (PBR) (AID 2283335)
# Chain of rat Peripheral-type Benzodiazepine Receptor (PBR), Tspo (gene 24230) (P16257 whole entry, looked up): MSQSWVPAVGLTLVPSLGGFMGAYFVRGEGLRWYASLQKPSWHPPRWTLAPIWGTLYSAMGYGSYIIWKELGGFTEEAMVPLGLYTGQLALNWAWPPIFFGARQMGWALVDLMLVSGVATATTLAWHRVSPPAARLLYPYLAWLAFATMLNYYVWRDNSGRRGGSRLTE
# Method in brief: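 Rat kidney membranes; radioligand binding with displacement, filter-based scintillation counting, 1 h incubation. Primary screen in duplicate at 25 uM, actives followed in concentration series; loss of binding vs DMSO.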
# [7] = target: Small conductance calcium-activated potassium channel protein 1 (Rattus norvegicus) (UniProt P70606); assay: NVS_IC_rKCaCh: NovaScreen (NVS) Ion Channel Assay for rat Potassium Channel, Ca2+ Act., VI (KCaCh) (AID 2283336)
# Chain of Small conductance calcium-activated potassium channel protein 1 (Rattus norvegicus) (P70606 whole entry, looked up): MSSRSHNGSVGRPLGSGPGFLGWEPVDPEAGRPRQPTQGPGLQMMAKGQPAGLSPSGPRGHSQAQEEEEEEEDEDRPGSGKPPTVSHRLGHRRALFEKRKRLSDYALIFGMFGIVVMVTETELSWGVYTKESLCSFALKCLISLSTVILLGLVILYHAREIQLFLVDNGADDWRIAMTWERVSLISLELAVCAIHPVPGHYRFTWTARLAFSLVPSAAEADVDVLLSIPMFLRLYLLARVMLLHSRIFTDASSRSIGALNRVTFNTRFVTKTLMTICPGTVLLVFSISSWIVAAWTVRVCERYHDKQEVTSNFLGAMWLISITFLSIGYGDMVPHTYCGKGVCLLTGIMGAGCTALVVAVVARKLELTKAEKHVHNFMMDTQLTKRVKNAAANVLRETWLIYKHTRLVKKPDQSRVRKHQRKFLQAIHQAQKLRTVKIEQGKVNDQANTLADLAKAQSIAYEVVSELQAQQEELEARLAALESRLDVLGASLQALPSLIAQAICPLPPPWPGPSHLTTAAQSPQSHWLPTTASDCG
# Method in brief: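 Radioligand binding to rat forebrain membranes, cell-free, read 1 hour after dosing by filter-based scintillation counting. Compounds first run in duplicate at 25 uM, actives then in concentration series; loss of signal vs DMSO indicates displacement.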
# [8] = target: human Constitutive Androstane Receptor (CAR), NR1I3 (gene 9970) (UniProt Q14994); assay: NVS_NR_hCAR_Agonist: NovaScreen (NVS) Nuclear Receptor Binding Assay for human Constitutive Androstane Receptor Agonism (CAR) (AID 2283328)
# Chain of human Constitutive Androstane Receptor (CAR), NR1I3 (gene 9970) (Q14994 whole entry, looked up): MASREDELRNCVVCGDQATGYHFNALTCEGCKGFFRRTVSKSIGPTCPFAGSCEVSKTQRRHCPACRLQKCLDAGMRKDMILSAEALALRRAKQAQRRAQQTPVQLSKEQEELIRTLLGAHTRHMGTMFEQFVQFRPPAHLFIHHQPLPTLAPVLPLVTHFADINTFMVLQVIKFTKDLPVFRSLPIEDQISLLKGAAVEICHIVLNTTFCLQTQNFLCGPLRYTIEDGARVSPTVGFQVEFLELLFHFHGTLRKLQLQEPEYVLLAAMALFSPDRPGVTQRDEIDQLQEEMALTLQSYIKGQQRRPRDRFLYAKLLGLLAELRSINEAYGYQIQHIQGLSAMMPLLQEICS
# Method in brief: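 Cell-free TR-FRET binding readout with extracted human CAR protein, read 1 h after dosing. Gain of signal fitted against DMSO baseline. Single-concentration duplicates at 25 uM, then concentration-response up to 50 uM for actives.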
# [9] = target: bovine Gamma-Aminobutyric Acid Type A Receptor Agonist (GABAR Agonist), GABRA1 (gene 780973) (UniProt P08219); assay: NVS_LGIC_bGABAR_Agonist: NovaScreen (NVS) Ligand-Gated Ion Channel Assay for bovine Gamma-Aminobutyric Acid Type A Receptor Agonist (GABAR Agonist) (AID 2283338)
# Chain of bovine Gamma-Aminobutyric Acid Type A Receptor Agonist (GABAR Agonist), GABRA1 (gene 780973) (P08219 whole entry, looked up): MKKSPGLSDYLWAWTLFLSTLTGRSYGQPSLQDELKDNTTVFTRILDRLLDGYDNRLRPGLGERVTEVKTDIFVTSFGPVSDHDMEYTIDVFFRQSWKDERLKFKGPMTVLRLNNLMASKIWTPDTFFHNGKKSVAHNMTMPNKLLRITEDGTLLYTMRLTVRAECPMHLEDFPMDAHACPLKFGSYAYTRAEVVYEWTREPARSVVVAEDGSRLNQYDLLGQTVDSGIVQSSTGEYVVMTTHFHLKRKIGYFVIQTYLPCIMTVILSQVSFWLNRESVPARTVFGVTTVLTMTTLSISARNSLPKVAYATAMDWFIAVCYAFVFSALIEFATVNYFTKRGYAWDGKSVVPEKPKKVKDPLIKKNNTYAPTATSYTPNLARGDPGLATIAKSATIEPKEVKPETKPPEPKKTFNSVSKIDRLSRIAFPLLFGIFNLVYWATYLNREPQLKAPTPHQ
# Method in brief: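 Radioligand binding to bovine cerebellar membranes in agonist format, read by filter-based scintillation counting after 1 h. Primary screen in duplicate at 25 uM, with actives followed in concentration series. Gain of signal versus DMSO.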
# [10] = target: rat Glutamate, NMDA Agonist Site (GluNMDA), Grin1 (gene 24408) (UniProt P35439); assay: NVS_LGIC_rGluNMDA_Agonist: NovaScreen (NVS) Ligand-Gated Ion Channel Assay for rat Glutamate, NMDA Agonist Site (GluNMDA) (AID 2283327)
# Method in brief: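 Rat forebrain membranes, radioligand binding in the agonist-site protocol; 1 h after dosing; filter-based scintillation counting. Single-concentration duplicate screen at 25 uM, then concentration-response up to 50 uM for actives; gain-of-signal vs DMSO.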
# [11] = target: rat Glutamate, MK-801 Agonist Site (GluNMDA_MK801), Grin1 (gene 24408) (UniProt P35439); assay: NVS_LGIC_rGluNMDA_MK801_Agonist: NovaScreen (NVS) Ligand-Gated Ion Channel Assay for rat Glutamate, MK-801 Agonist Site (GluNMDA_MK801) (AID 2283340)
# Method in brief: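 Radioligand binding at MK-801 site in rat forebrain membranes, 1.5 h incubation, filter-based scintillation counting. Initially 25 uM in duplicate; actives then run in concentration-response up to 50 uM, fitted for gain of signal versus DMSO.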
# [12] = target: human Androgen Receptor (AR), AR (gene 367) (UniProt P10275); assay: NVS_NR_hAR: NovaScreen (NVS) Nuclear Receptor Binding Assay for human Androgen Receptor (AR) (AID 2283332)
# Chain of human Androgen Receptor (AR), AR (gene 367) (P10275 whole entry, looked up): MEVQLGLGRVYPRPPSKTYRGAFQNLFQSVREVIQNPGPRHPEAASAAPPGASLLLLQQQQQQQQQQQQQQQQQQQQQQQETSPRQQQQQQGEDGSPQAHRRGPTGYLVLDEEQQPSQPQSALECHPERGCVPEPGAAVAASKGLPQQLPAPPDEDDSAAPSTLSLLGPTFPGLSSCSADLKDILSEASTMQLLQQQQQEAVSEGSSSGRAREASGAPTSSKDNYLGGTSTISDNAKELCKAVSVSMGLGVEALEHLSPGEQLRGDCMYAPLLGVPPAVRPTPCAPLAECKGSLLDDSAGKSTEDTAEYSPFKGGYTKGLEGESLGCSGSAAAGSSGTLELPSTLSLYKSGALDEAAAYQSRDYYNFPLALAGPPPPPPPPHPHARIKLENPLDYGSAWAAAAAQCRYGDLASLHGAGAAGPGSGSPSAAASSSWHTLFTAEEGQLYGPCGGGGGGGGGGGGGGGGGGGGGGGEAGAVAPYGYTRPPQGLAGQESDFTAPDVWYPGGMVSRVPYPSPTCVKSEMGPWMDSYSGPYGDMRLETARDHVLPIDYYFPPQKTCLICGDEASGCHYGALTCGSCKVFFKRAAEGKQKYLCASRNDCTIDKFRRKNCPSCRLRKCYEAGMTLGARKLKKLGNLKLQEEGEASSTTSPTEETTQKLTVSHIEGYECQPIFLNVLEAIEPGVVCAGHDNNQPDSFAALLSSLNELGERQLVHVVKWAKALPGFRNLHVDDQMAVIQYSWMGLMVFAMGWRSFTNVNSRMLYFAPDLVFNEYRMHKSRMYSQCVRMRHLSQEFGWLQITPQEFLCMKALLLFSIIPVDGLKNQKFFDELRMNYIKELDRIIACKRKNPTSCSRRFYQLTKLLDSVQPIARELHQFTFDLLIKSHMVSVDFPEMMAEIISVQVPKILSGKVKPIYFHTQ
# Method in brief: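 LnCAP cell-free extract; radioligand displacement read by scintillation counting after 20 h. Primary screen single concentration 25 uM in duplicate, actives then run as concentration series; loss-of-signal fitted relative to DMSO baseline.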
# [13] = target: Glutamate receptor ionotropic, kainate 1 (Rattus norvegicus) (UniProt P22756); assay: NVS_IC_rKAR: NovaScreen (NVS) Ion Channel Assay for rat Kainic Acid Receptors (KAR) (AID 2283334; active means hit-call score of the fitted dose curve at least 0.9, where 1 is the maximum; inactive means score below 0.9)
# Chain of Glutamate receptor ionotropic, kainate 1 (Rattus norvegicus) (P22756 whole entry, looked up): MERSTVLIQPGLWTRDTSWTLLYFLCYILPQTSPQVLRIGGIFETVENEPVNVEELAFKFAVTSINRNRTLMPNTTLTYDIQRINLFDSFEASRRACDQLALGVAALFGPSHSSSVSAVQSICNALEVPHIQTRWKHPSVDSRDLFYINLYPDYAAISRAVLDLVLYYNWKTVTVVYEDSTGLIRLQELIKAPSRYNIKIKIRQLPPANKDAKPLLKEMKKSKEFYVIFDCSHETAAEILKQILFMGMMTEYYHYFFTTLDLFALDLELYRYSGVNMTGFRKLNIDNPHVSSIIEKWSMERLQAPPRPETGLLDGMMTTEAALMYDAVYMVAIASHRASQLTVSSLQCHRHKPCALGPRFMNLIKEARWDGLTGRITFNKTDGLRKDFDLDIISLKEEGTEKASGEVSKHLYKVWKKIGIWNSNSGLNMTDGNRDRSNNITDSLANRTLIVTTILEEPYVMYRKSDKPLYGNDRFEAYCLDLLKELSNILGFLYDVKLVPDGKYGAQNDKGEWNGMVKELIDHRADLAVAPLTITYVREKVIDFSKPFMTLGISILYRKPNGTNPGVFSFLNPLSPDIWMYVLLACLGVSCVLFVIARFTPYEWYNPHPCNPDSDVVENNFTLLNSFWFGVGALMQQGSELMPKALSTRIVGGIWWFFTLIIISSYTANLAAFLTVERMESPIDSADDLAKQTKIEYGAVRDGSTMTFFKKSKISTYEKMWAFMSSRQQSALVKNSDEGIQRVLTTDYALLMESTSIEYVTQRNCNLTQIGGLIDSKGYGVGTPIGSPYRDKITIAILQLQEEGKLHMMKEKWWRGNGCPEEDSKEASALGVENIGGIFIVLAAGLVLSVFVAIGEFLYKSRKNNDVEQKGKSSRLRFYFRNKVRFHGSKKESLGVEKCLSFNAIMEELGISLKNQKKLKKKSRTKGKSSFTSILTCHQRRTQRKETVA
# Method in brief: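 Radioligand displacement binding using rat forebrain membranes, 1 h incubation, filter-based scintillation counting. Screened in duplicate at 25 uM, with actives retested in concentration-response up to 50 uM; fitted against DMSO.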
structure (smiles),measurement,setting,value
CCCc1cc(=O)[nH]c(=S)[nH]1,outcome,NCBI gene 24521,inactive
COc1cc(-c2nc(NC(=O)c3cc4cc(C)cc(C)c4n3CC(=O)O)sc2CCC2CCCCC2)c(OC)cc1Cl,AC50,[1],6.08 µM (active)
CN1CCN(Cc2cc(-c3ccc4[nH]c(=O)oc4c3)co2)[C@@H](c2ccc(F)cc2)C1,AC50,[1],15 µM (active)
same,outcome,[2],inactive
same,AC50,[3],5.34 µM (active)
CNCc1cc(F)ccc1Oc1ccc(Cl)c(Cl)c1,outcome,[4],inactive
CC=Cc1ccc(O)c(OC)c1,AC50,[5],17.2 µM (active)
same,AC50,[6],3.55 µM (active)
same,outcome,[7],inactive
Nc1ccc2c(c1)C(=O)c1ccccc1C2=O,outcome,[5],inactive
Cc1ccc(Cl)cc1,AC50,[4],7.56 µM (active)
CC(C)(C)c1cc(O)c(C(C)(C)C)cc1O,outcome,[8],inactive
same,outcome,[9],inactive
CCCCC(CC)COC(=O)CC(C(=O)OCC(CC)CCCC)S(=O)(=O)O (centres undefined),AC50,[10],38.3 µM (active)
same,AC50,[6],9.22 µM (active)
same,outcome,[11],inactive
Cc1ccc(C(C)C)c(O)c1,AC50,[5],18.3 µM (active)
same,outcome,[6],inactive
same,outcome,[9],inactive
CCCCCCCCCCCC(=O)OC,outcome,[4],inactive
CCCCCCCCCCC,outcome,[12],inactive
CCCCCCCCCCCCCO,outcome,[8],inactive
O=C(OCCCCCOC(=O)c1ccccc1)c1ccccc1,AC50,[4],0.0428 µM (active)
Nc1ccc(S(=O)(=O)c2ccc(N)cc2)cc1,AC50,[6],3.28 µM (active)
Nc1ccccc1N,outcome,[5],inactive
NS(=O)(=O)c1cc2c(cc1Cl)NCNS2(=O)=O,outcome,[6],inactive
C=CCOC(=O)c1ccccc1C(=O)OCC=C,AC50,[5],25 µM (active)
same,outcome,[6],inactive
Cc1nc(-c2ccc3c(c2)CCN(CCC2CCC(NC(=O)/C=C/c4ccc(F)cc4)CC2)CC3)no1 (centres undefined),outcome,[3],inactive
CCCCCCC(=O)OCC,outcome,[13],inactive
Cc1oc(-c2ccccc2)nc1CCOc1cccc2c1ccn2CCC(=O)O,AC50,[6],46.5 µM (active)
Cc1cccc([N+](=O)[O-])c1C,outcome,[9],inactive
CC(=O)OCCOCCOCCOC(C)=O,outcome,[9],inactive
COc1cc(C=O)ccc1O,AC50,[4],15 µM (active)
same,outcome,[9],inactive
CCCCN(CCCC)CCCC,outcome,[7],inactive
COc1cc(S(=O)(=O)O)c(C)cc1N=Nc1c(O)ccc2cc(S(=O)(=O)O)ccc12,AC50,[4],32.8 µM (active)
same,outcome,[13],inactive
same,outcome,[3],inactive
